# From PubChem BioAssay AID361 (National Center for Advancing Translational Sciences (NCATS), 2006)
# Among all 51,000 compounds or so, about 600 (1.2%) were called active. About 2% were inconclusive and are not listed. The list comes from a sample in which actives are over-represented; it also holds similar structures and randomly drawn compounds. Unmarked numbers belong to inactive results. Cut-off read from the data, not from the text of the source: active = potency below about 11 µM; inconclusive = mostly about 12 µM to 25 µM; inactive = weaker than that;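 the screen sought inhibitors and activators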.
# Test system: pyruvate kinase (Bacillus stearothermophilus)
# Test: Pyruvate Kinase
# Conditions: purified pyruvate kinase, luminescence ATP production; ribose 5-phosphate activator present at AC10
# Description: Pyruvate kinase (partially purified from Bacillus stearothermophilus) was assayed for its ability to generate ATP from ADP using phosphoenolpyruvate (PEP) as a substrate. ATP generation was detected in a coupled reaction by luciferase-mediated luminescence, an ATP-dependent process. Pyruvate kinase substrates, PEP and ADP, were present in the assay at Km and […]-fold below Km respectively. The enzyme was assayed at an intermediate level of activity to screen for inhibitors and activators. In addition, ribose 5 phosphate, a positive modulator of pyruvate kinase, was included in the assay at AC10 in order to identify possible potentiators.
# NCGC Assay Protocol Summary:
# Three uL of substrate mix (final concentration, 50 mM imidazole pH 7.2, 50 mM KCl, 7 mM MgCl2, 2 mM PEP, 0.1 mM ADP, 0.7 nM ribose 5 phosphate, 0.01% Tween 20, 0.05% BSA) was dispensed into 1536 well plates. 23 nL of compound were delivered by a pin tool and 1 uL of enzyme mix (final concentration, 10 nM pyruvate kinase, 50 mM imidazole pH 7.2, 0.05% BSA) was added. After centrifugation at 1000 rpm for less than a minute, plates were incubated at room temperature for 2 hours. Three uL of detection and kinase stop mix (PKLight, Cambrex) was added, the plates centrifuged, and luminescence read by a ViewLux (Perkin Elmer) at 5 second exposure/plate. Data were normalized to the controls for AC100 stimulation (5 uM ribose 5 phosphate) and to AC100 inhibition (110 uM luteolin).
# Potency is the fitted concentration of half-maximal effect.
row,Structure (SMILES),Potency
1,Cn1c(=O)c2c(nc(N3CCCCCC3)n2CC(O)COc2ccc(Cl)cc2)n(C)c1=O (stereo not drawn),> 57 µM
2,CCCC(=O)Nc1cccc(-c2cn3ccsc3n2)c1,49.6 µM
3,Cn1c(=O)c2c(n(Cc3ccccc3)c1=O)NC(=O)C2CC(=O)N1CCc2ccccc2C1 (stereo not drawn),> 57 µM
4,CN(C(=O)CSc1nnnn1-c1ccccc1)C1CCCCC1,> 57 µM
5,COc1ccc(-c2cc3ccc(OCc4nn[nH]n4)cc3oc2=O)cc1,5.08 µM (active)
6,CCN(Cc1cc2cc(C)ccc2[nH]c1=O)S(=O)(=O)c1ccccc1,> 57 µM
7,OCCCN1c2ccccc2Nc2nnc(-c3ccccc3)cc21,6.08 µM (active)
8,O=C(Nc1ccc(NC(=O)c2cccs2)cn1)c1ccco1,7.2 µM (active)
9,Cc1nc(-c2ccc(NC(=O)c3cccs3)cc2)cs1,2.04 µM (active)
10,Cc1nn(Cc2ccccc2)c(Cl)c1C(=O)OC1CCOC1=O (stereo not drawn),> 57 µM
11,CCOC(=O)N1CCC(NC(=O)c2ccc3nc(N4CCOCC4)sc3c2)CC1,> 57 µM
12,CCCCC(CC)C(=O)Nc1ccc(Cl)cn1 (stereo not drawn),> 57 µM
13,COc1ccc(OC)c(NC(=O)CN2CCN(C(=O)c3ccco3)CC2)c1,> 57 µM
14,N#CCCN(CCC#N)c1nnc(-c2ccccc2)s1,> 25.6 µM
15,COC(=O)c1[nH]c2ccccc2c1NS(=O)(=O)c1ccc(OC)cc1OC,> 57 µM
16,CCOC(=O)c1cc(-c2nnc(-c3cc(OC)c(OC)c(OC)c3)o2)c(C)nc1C,> 57 µM
17,COc1ccc(CNC(=O)c2c(C)cc(=O)oc2C)cc1OC,> 25.6 µM
18,O=C(CN1CCN(c2ccccn2)CC1)NCc1cccs1,> 57 µM
19,COc1ccc(CNC(=O)c2cc3c(=O)n4ccccc4nc3n(CC3CCCO3)c2=N)cc1 (stereo not drawn),> 57 µM
20,CCc1ccc2oc(-c3ccc(N)cc3)nc2c1,2.06 µM (active)
21,Cc1cc(C)n(C(=O)c2ccc(C)c(S(=O)(=O)N3CCOCC3)c2)n1,> 57 µM

row,Structure (SMILES),Potency
1,O=C(NCc1ccccc1)C1C(=O)N(Cc2ccccc2)C(=O)C1C1(O)CCCC1 (stereo not drawn),> 25.6 µM
2,Cc1ccc(NC(=O)CS(=O)CC(=O)N(c2ccccc2)C(C)C(=O)NC2CCCC2)cc1 (stereo not drawn),> 57 µM
3,Cc1cc(C)c2nc(SCCC#N)nc(C)c2c1,48.9 µM
4,Clc1ccc(CSc2nnc([C@@H]3CCCN3)o2)cc1,> 57 µM
5,CC1CCN(C(=O)Cn2cc(C(=O)c3ccco3)c3ccccc32)CC1,> 57 µM
6,c1ccc(-n2ncc3c2ncn2c(C4CCCCC4)nnc32)cc1,> 57 µM
7,COC(=O)c1ccc(Oc2nc(NC(C)C)nc(SC)n2)cc1,> 57 µM
8,COc1ccc(NC2CC(=O)N(C)C2=O)cc1 (stereo not drawn),> 25.6 µM
9,c1c2c(cc3sc(N4CCCCC4)nc13)OCCO2,1.52 µM (active)
10,COc1ccc(S(=O)(=O)N(CCCN2CCCC2=O)Cc2cc3c(C)ccc(C)c3[nH]c2=O)cc1,> 57 µM
11,O=C1CC(Cc2ccccc2)C(=O)N1c1ccc(Cl)cn1 (stereo not drawn),> 57 µM
12,O=C(O)c1ccc(NC(=O)c2cccs2)cc1,> 57 µM
13,O=C(CN1C(=O)COc2ccccc21)NCCN1CCc2ccccc2C1,> 57 µM
14,COc1ccc(N2C(=O)c3cccc4cccc(c34)C2=O)nn1,> 57 µM
15,O=C1CCC(C(=O)Nc2ccc(OC(F)F)cc2)N1 (stereo not drawn),> 57 µM
16,CCc1nnc(NC(=O)c2nc3nccc(C)n3n2)s1,> 57 µM
17,Cc1cc(NC(=O)CSc2nnc(-c3ccc(Cl)s3)o2)no1,> 57 µM
18,CCCn1c(C(O)c2cc(OC)ccc2OC)nc2ccccc21 (stereo not drawn),> 57 µM
19,CNC(=O)CSc1nnc(CCc2ccccc2)n1-c1ccccc1,> 57 µM
20,CC(C(=O)O)N1C(=O)c2cccc3cccc1c23 (stereo not drawn),36.6 µM
21,CN(C)c1nc(N)nc(CSc2nnnn2-c2cccc3ccccc23)n1,1.57 µM (active)

row,Structure (SMILES),Potency
1,COC(=O)CCSc1nccn1Cc1ccccc1,> 57 µM
2,O=C(CN1CCN(C(=O)c2cccc(F)c2)CC1)Nc1ccccc1F,> 57 µM
3,C=CCc1cccc2cc(C(=O)N3CCN(C(=O)OCC)CC3)c(=O)oc12,> 57 µM
4,COc1ccc(OC)c(N=Cc2c(O)[nH]c3ccccc23)c1,> 57 µM
5,COC(=O)Cc1nc2ccccc2[nH]1,> 57 µM
6,COc1ccc(OC)c2c(N)c(C#N)c(C(F)(F)C(F)(F)F)nc12,> 25.6 µM
7,CCOC(=O)c1cc2c(n(-c3ccc(C)cc3)c1=O)CCCC2=O,> 57 µM
8,COCCn1c(-c2ccc(OC)c(OC)c2)nc2ccccc21,> 57 µM
9,CCOC(=O)c1sc2nc(CSCC(=O)OCc3ccc(C(=O)OC)o3)[nH]c(=O)c2c1C,> 57 µM
10,CC1CCCN(C(=O)Cn2c(=O)oc3ccccc32)C1 (stereo not drawn),> 57 µM
11,O=C(NCc1cn2ccsc2n1)Nc1ccc(Cl)cc1,> 57 µM
12,CCOc1cc(C(=O)Nc2ncccn2)cc(OCC)c1OCC,> 57 µM
13,N#Cc1c2c(c(-c3ccccc3)[nH]c1=O)CCCC2,> 25.6 µM
14,Cn1nnnc1SCc1cc(=O)[nH]c2ccccc12,> 57 µM
15,O=C(O)CCCC(=O)Nc1ccccc1-n1ccnc1,> 57 µM
16,CCc1nnc(NC(=O)CSc2nnc(-c3ccncc3)n2Cc2ccccc2)s1,> 57 µM
17,N#Cc1c2c(c(N3CCN(CCO)CC3)n3c1nc1ccccc13)CCCC2,> 57 µM
18,COc1ccc(N=Cc2c(O)[nH]c3ccccc23)cc1OC,4.61 µM (active)
19,Cn1c(/C(C#N)=C2/CCCCCN2)nc2ccccc21,> 57 µM
20,CCCCc1cc(=O)oc2cc(C)cc(OCc3nn[nH]n3)c12,> 57 µM
21,CCc1ccccc1NC(=O)CSc1nnc([C@@H](NC(=O)OC(C)(C)C)C(C)CC)o1 (stereo partly drawn),> 57 µM
